Results taken from the supplement of paper PMC10849652.
Targets with a hit are over-represented here; the source holds about 7,900 in all. About 0.6% of all pairs of compound and target were hits. A number with no mark means an inactive call.

Key:
Test in all cases: log2 fold change, soluble protein after heating vs DMSO (PISA); higher = thermal stabilisation; K562 cells, 10 uM, 30 min; active = over 0.2 and 3.5 SD of the protein, either way, in both replicates (recomputed)
[1] = compound: CC[C@@H]1C(=O)N(C)c2cnc(Nc3ccc(C(=O)NC4CCN(C)CC4)cc3OC)nc2N1C1CCCC1
In short: (§1)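 Soluble protein was defined as the supernatant after 21,000xg for 90 min. It came from K562 cells at 2×10^6 cells/mL given 10 μM compound for 30 min, heated in aliquots for 3 min across 48°C-58°C, pooled, and extracted in PBS with 0.5% NP-40 at 4°C, and was quantified by TMTpro 16plex LC-MS/MS with equalised channel sums. Thermal stability against control samples, from duplicates, is reported as log2 fold change.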

volasertib = compound: CC[C@@H]1C(=O)N(C)c2cnc(Nc3ccc(C(=O)N[C@H]4CC[C@H](N5CCN(CC6CC6)CC5)CC4)cc3OC)nc2N1C(C)C [volasertib]
In short: as §1

[2] = compound: CC[C@H](C)N1C=C(C2=C(C=C(C=C21)C3=CN=C(C=C3)N4CCNCC4)C(=O)NCC5=C(C=C(NC5=O)C)C)C
In short: as §1

epoxomicin = compound: CC[C@H](C)[C@@H](C(=O)N[C@@H]([C@@H](C)O)C(=O)N[C@@H](CC(C)C)C(=O)[C@]1(CO1)C)NC(=O)[C@H]([C@@H](C)CC)N(C)C(=O)C [epoxomicin]
In short: as §1

[3] = compound: CCn1c(C(=O)N(C2CC2)C2CC2)cc2c3c(ncn3C)c(Nc3cc(C)n(C)n3)nc21
In short: as §1

[4] = compound: CCn1cc(-c2ccnc3[nH]c(-c4cccc(CN(C)C)c4)cc23)c(-c2ccc(NC(=O)N(C)C)cc2)n1
In short: as §1

[5] = compound: CN(C)CC(=O)Nc1ccc2[nH]c(=O)c3ccccc3c2c1
In short: as §1

rosiglitazone = compound: CN(CCOC1=CC=C(C=C1)C[C@H]2C(=O)NC(=O)S2)C3=CC=CC=N3 (racemic) [rosiglitazone]
In short: as §1

[6] = compound: CN1C2=C(C3=C1C(=O)N(N=C3)CC4=CC(=CC=C4)N)SC(=C2)S(=O)C
In short: as §1

[7] = compound: CN1CCC(CNc2ccc3ncc(-c4cccc(OC(F)(F)F)c4)n3n2)CC1
In short: as §1

saracatinib = compound: CN1CCN(CCOc2cc(OC3CCOCC3)c3c(Nc4c(Cl)ccc5c4OCO5)ncnc3c2)CC1 [saracatinib]
In short: as §1

sotrastaurin = compound: CN1CCN(c2nc(C3=C(c4c[nH]c5ccccc45)C(=O)NC3=O)c3ccccc3n2)CC1 [sotrastaurin]
In short: as §1

alvocidib = compound: CN1CC[C@H](c2c(O)cc(O)c3c(=O)cc(-c4ccccc4Cl)oc23)[C@H](O)C1 [alvocidib]
In short: as §1

Tubastatin A = compound: CN1CCc2c(c3ccccc3n2Cc2ccc(C(=O)NO)cc2)C1 [Tubastatin A]
In short: as §1

[8] = compound: CNC(=O)C1=CC=CC=C1NC2=NC(=NC=C2Cl)NC3=C(C=C(C=C3)N4CCOCC4)OC
In short: as §1

defactinib = compound: CNC(=O)c1ccc(Nc2ncc(C(F)(F)F)c(NCc3nccnc3N(C)S(C)(=O)=O)n2)cc1 [defactinib]
In short: as §1

rucaparib = compound: CNCc1ccc(-c2[nH]c3cc(F)cc4c3c2CCNC4=O)cc1 [rucaparib]
In short: as §1

[9] = compound: CNc1nc(-c2ccc3c(N)n[nH]c3c2)cc(N2C[C@@H](C(=O)NC3CCCCC3)CC[C@H]2C)n1
In short: as §1

encorafenib = compound: COC(=O)N[C@@H](C)CNc1nccc(-c2cn(C(C)C)nc2-c2cc(Cl)cc(NS(C)(=O)=O)c2F)n1 [encorafenib]
In short: as §1

[10] = compound: COC(=O)[C@H](CCSC)NC(=O)C1=C(C=C(C=C1)NC[C@H](CS)N)C2=CC=CC=C2
In short: as §1

UniProt A0PJW6, sequence (A0PJW6 whole entry, looked up): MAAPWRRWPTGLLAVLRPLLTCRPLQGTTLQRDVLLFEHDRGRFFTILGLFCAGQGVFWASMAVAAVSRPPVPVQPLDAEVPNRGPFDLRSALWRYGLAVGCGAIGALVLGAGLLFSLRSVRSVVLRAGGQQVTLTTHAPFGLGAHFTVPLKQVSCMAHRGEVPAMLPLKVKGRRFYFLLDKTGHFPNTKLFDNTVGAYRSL
UniProt Q92890, sequence (Q92890 whole entry, looked up): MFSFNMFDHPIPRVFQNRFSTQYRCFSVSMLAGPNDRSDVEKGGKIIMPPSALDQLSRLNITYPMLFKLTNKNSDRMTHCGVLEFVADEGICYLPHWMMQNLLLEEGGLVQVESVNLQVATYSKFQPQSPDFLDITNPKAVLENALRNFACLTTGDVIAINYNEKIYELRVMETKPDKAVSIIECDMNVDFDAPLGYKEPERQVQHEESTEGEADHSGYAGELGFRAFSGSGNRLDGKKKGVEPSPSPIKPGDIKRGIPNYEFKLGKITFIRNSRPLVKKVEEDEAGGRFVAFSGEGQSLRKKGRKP
UniProt Q969X6, sequence (Q969X6 whole entry, looked up): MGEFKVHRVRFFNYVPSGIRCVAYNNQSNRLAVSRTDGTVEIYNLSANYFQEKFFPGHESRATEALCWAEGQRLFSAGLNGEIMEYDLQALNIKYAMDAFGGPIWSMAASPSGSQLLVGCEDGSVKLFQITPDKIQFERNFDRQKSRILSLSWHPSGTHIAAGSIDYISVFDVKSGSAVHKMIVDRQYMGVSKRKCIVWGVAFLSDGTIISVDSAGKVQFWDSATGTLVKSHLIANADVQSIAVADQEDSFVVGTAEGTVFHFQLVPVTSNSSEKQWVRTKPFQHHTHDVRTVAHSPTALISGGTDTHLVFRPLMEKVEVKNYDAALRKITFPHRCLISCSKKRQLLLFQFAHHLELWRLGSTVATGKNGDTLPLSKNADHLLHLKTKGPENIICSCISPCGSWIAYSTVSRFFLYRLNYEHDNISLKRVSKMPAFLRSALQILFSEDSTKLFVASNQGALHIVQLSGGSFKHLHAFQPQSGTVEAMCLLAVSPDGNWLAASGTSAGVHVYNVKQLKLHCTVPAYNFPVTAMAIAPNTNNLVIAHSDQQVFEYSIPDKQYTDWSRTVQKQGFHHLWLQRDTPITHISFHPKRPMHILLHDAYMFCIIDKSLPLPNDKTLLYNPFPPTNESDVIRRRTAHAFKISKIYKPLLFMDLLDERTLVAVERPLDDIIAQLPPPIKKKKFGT
UniProt Q15388, sequence (Q15388 whole entry, looked up): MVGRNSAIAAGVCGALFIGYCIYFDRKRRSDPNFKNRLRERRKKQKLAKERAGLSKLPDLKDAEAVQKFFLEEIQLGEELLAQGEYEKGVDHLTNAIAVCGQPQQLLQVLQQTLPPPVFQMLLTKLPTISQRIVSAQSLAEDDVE
UniProt O43396, sequence (O43396 whole entry, looked up): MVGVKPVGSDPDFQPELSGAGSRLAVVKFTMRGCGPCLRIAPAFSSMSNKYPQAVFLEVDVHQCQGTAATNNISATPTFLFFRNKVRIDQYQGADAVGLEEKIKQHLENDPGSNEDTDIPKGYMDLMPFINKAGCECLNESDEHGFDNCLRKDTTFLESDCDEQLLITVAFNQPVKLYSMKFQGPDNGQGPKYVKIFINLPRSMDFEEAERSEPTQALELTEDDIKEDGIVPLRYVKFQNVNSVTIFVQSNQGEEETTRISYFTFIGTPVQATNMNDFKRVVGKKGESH
UniProt Q9UID3, sequence (Q9UID3 whole entry, looked up): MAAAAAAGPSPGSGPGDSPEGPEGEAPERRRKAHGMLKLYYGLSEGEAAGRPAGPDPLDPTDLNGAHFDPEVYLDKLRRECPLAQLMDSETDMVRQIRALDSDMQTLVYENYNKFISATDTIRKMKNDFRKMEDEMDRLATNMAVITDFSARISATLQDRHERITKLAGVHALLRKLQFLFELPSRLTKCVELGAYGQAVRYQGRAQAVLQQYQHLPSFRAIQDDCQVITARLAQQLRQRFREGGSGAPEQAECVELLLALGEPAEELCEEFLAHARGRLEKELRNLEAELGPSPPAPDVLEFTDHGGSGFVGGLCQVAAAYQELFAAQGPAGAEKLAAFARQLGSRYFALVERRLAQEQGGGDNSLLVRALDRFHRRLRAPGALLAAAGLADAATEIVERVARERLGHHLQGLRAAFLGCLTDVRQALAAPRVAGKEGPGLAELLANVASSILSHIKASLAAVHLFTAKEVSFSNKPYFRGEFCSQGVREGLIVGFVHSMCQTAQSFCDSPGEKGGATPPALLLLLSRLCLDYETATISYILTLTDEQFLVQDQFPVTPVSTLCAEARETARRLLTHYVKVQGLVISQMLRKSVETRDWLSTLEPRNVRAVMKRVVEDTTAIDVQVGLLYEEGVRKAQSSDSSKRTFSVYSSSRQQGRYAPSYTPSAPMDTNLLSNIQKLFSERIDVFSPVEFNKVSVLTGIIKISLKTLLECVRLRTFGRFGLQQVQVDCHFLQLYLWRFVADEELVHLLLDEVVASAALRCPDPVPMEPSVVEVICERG
UniProt O60763, sequence (O60763 whole entry, looked up): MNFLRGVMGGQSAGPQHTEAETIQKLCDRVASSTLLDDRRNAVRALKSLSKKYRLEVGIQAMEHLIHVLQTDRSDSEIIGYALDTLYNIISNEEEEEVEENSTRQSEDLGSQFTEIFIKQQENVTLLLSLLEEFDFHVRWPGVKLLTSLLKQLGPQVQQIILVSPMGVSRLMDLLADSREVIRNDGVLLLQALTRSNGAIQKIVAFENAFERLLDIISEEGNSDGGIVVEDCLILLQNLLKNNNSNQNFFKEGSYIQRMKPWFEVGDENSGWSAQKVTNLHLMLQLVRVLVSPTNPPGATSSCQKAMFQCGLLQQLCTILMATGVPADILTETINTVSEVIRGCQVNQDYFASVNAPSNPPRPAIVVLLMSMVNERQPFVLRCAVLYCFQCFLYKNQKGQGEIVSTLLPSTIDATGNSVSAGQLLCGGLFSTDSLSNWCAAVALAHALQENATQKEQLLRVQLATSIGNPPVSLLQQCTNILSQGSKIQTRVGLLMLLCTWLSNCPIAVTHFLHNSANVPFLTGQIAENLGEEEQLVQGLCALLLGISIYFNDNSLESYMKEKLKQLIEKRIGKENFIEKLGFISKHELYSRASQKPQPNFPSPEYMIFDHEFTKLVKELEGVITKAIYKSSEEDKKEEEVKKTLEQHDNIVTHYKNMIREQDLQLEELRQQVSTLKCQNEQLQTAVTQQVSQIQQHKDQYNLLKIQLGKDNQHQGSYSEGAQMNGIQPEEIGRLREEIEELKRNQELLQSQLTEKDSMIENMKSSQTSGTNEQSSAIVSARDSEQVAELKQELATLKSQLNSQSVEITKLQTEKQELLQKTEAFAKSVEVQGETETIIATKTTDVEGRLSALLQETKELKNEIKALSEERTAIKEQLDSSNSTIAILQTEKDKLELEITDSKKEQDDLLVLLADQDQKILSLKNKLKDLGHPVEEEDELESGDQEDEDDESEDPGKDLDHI
UniProt Q9UEU0, sequence (Q9UEU0 whole entry, looked up): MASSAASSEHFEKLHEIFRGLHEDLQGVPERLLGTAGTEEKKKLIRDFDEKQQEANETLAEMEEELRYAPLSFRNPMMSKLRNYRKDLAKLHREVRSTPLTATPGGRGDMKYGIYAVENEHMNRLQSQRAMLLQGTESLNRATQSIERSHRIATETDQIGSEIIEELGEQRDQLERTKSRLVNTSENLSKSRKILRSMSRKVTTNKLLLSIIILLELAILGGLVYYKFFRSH
UniProt Q9BTX3, sequence (Q9BTX3 whole entry, looked up): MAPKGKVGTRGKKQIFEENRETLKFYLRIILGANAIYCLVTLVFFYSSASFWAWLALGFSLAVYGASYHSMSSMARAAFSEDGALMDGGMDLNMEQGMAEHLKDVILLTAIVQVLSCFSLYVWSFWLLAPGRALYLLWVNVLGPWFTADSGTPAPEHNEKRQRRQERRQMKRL
UniProt Q7Z7E8, sequence (Q7Z7E8 whole entry, looked up): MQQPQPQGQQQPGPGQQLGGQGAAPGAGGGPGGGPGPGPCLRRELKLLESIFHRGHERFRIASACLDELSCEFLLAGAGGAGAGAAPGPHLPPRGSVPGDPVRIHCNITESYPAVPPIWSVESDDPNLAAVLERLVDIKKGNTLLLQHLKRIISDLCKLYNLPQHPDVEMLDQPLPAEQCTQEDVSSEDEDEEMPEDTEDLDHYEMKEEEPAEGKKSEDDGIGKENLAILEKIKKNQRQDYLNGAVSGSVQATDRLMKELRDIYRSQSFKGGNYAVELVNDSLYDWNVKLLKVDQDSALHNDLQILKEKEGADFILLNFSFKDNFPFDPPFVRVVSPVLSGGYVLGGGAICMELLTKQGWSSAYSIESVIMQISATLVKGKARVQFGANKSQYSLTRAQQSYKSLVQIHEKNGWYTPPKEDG
UniProt O43617, sequence (O43617 whole entry, looked up): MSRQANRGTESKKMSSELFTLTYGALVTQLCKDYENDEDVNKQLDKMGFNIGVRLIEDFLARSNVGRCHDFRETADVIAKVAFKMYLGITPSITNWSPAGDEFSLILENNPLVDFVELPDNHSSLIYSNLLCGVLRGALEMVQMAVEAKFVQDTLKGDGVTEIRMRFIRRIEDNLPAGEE
UniProt Q16763, sequence (Q16763 whole entry, looked up): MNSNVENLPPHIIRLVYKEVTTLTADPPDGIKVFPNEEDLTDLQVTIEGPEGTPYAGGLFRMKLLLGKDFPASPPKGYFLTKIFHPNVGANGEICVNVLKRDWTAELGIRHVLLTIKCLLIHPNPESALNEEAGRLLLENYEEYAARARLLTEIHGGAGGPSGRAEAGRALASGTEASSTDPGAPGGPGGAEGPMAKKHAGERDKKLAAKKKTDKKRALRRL

| Target | log2 fold change [1] | log2 fold change (volasertib) | log2 fold change [2] | log2 fold change (epoxomicin) | log2 fold change [3] | log2 fold change [4] | log2 fold change [5] | log2 fold change (rosiglitazone) | log2 fold change [6] | log2 fold change [7] | log2 fold change (saracatinib) | log2 fold change (sotrastaurin) | log2 fold change (alvocidib) | log2 fold change (Tubastatin A) | log2 fold change [8] | log2 fold change (defactinib) | log2 fold change (rucaparib) | log2 fold change [9] | log2 fold change (encorafenib) | log2 fold change [10] |
| --- | --- | --- | --- | --- | --- | --- | --- | --- | --- | --- | --- | --- | --- | --- | --- | --- | --- | --- | --- | --- |
| UFD1 isoform 1 (UniProt Q92890) | -0.009 | 0.021 | 0.008 | 0.063 | -0.021 | 0.063 | 0.003 | 0.008 | -0.045 | -0.015 | 0.008 | 0.005 | -0.021 | 0.027 | -0.022 | -0.013 | -0.02 | -0.054 | -0.004 | 0 |
| TMEM208 (UniProt Q9BTX3) | -0.071 | -0.208 | -0.048 | -0.03 | -0.046 | -0.022 | 0.274 | 0.081 | -0.02 | 0.036 | -0.047 | -0.02 | -0.039 | 0.003 | -0.142 | -0.023 | -0.045 | -0.099 | 0.145 | -0.164 |
| TRAPPC3 (UniProt O43617) | -0.019 | -0.118 | -0.02 | -0.029 | 0.047 | 0.04 | -0.016 | -0.022 | -0.051 | -0.059 | 0.063 | 0.001 | -0.071 | -0.026 | 0 | -0.072 | -0.056 | -0.014 | 0.015 | 0.013 |
| TOMM20 (UniProt Q15388) | -0.135 | -0.075 | -0.068 | -0.089 | 0.078 | -0.017 | -0.005 | -0.022 | -0.033 | -0.271 (active) | 0.012 | -0.005 | -0.001 | -0.031 | -0.028 | -0.011 | -0.009 | -0.034 | -0.131 | 0.033 |
| TXNL1 (UniProt O43396) | -0.104 | -0.163 | 0.044 | 0.295 (active) | -0.018 | -0.031 | 0.027 | 0.01 | -0.018 | 0.011 | -0.008 | -0.068 | -0.1 | 0.215 | 0.034 | -0.085 | 0.019 | 0.024 | 0.062 | -0.045 |
| UTP4 (UniProt Q969X6) | 0.032 | 0.006 | -0.017 | -0.02 | 0.001 | 0.043 | -0.036 | -0.006 | -0.061 | 0.233 (active) | 0.05 | 0.013 | 0.104 | -0.097 | 0.015 | 0.178 | 0.086 | 0.002 | -0.016 | 0.041 |
| WDR47 (UniProt O94967) | 0.011 | -0.112 | -0.02 | -0.037 | -0.047 | -0.055 | -0.012 | -0.003 | 0.029 | 0.234 | -0.019 | -0.008 | -0.002 | 0.039 | 0.035 | 0.052 | -0.071 | -0.041 | 0.045 | -0.087 |
| UBE2S (UniProt Q16763) | -0.025 | -0.214 (active) | 0.005 | 0.195 | -0.009 | 0.015 | 0.048 | -0.004 | -0.048 | 0.024 | -0.001 | -0.023 | -0.078 | 0.2 | -0.016 | -0.082 | -0.051 | -0.041 | 0.022 | -0.007 |
| TMEM223 (UniProt A0PJW6) | -0.004 | 0.043 | 0.035 | -0.01 | -0.009 | 0.022 | -0.015 | 0.032 | -0.022 | -0.271 (active) | 0.114 | 0.048 | -0.025 | -0.059 | 0.045 | 0.015 | -0.03 | -0.02 | -0.047 | 0.022 |
| UBAP2L isoform 5 (UniProt Q14157) | 0.005 | -0.023 | -0.02 | -0.018 | 0.019 | 0.004 | -0.035 | -0.007 | -0.039 | 0.009 | 0.017 | 0.013 | 0.038 | -0.006 | -0.096 | 0.009 | 0.018 | -0.006 | -0.018 | 0.015 |
| USO1 isoform 2 (UniProt O60763) | -0.108 | -0.254 (active) | 0.025 | 0.043 | 0.001 | -0.018 | 0.015 | 0.044 | -0.059 | -0.111 | 0.076 | -0.028 | -0.012 | -0.026 | 0.029 | -0.034 | -0.019 | 0.03 | 0.022 | -0.003 |
| VPS51 (UniProt Q9UID3) | -0.028 | -0.335 (active) | -0.036 | -0.015 | -0.033 | 0.003 | 0.032 | 0.016 | 0.094 | -0.135 | -0.029 | -0.097 | -0.113 | 0.029 | -0.011 | -0.056 | 0.041 | -0.034 | 0.046 | 0.002 |
| UBE2Q1 (UniProt Q7Z7E8) | -0.087 | -0.295 (active) | 0.015 | -0.042 | -0.075 | -0.048 | 0.027 | 0.061 | -0.007 | -0.212 | -0.023 | -0.001 | -0.069 | 0.027 | 0.05 | -0.143 | -0.008 | 0.048 | 0.04 | -0.017 |
| VPS41 (UniProt P49754) | -0.214 | -0.309 | 0.02 | -0.038 | -0.005 | -0.106 | -0.004 | 0.066 | 0.054 | -0.25 (active) | -0.02 | -0.077 | -0.046 | 0.034 | -0.055 | -0.041 | 0.023 | -0.001 | -0.011 | 0.103 |
| VTI1B (UniProt Q9UEU0) | -0.028 | -0.066 | -0.037 | -0.057 | 0.036 | -0.018 | -0.009 | 0.006 | 0.018 | -0.331 (active) | 0.041 | 0.07 | 0.055 | -0.046 | -0.008 | 0.005 | 0.004 | -0.091 | 0 | 0.046 |
| UBA6 | -0.139 | -0.189 | 0.057 | 0.029 | -0.008 | -0.031 | 0.033 | 0.016 | 0 | 0.001 | -0.006 | -0.125 | -0.08 | -0.047 | 0.041 | -0.089 | 0.024 | 0.011 | 0.049 | -0.032 |
